Data reported in ChEMBL document CHEMBL3988442, “University of Dundee, Small-Polar-MMV Screening Library” (2021).
About 13,000 (27%) of roughly 48,000 compounds showed an effect of 50% or more. Some of the results follow.

Test system: Wolbachia pipientis
Assay: Anti-Wolbachia Cell-Based Screen
Type: functional
Set-up: scale not given: in the data most compounds retested in dose-response had high values
Details: 5 µM

**Q.** How did the “Percent Effect” value turn out when Cc1noc(CS(=O)(=O)C/C=C/c2ccccc2)n1 was run?
**A.** -7.047%

**Q.** How did the “Percent Effect” value turn out when O=C(NS(=O)(=O)Cc1ccc(F)cc1)C1CCOc2ccccc21 (configuration not stated) was run?
**A.** -4.826%

**Q.** Cn1cc(C2CC(=O)NC23CCN(C(=O)Cc2ccccn2)CC3)cn1.O=C(O)C(F)(F)F (configuration not stated) was tested. Which “Percent Effect” value did it give?
**A.** 105.4%

**Q.** How did the “Percent Effect” value turn out when CNC(=O)c1cc(C)n(-c2ccccc2)n1 was run?
**A.** 92.62%

**Q.** Cc1c(F)cccc1S(=O)(=O)NCC(C)(C)CC(C)O (configuration not stated) was tested. Which “Percent Effect” value did it give?
**A.** -11.41%

**Q.** For CCCOC(=O)C(C)Sc1nnnn1C1CCOCC1 (configuration not stated), which “Percent Effect” value is on record?
**A.** -23.26%

**Q.** Which “Percent Effect” value does the source give for COc1ccc(C[C@H]2CN(C3CCOCC3)CC[C@H]2OCC2CC2)cc1.O=C(O)C(F)(F)F here?
**A.** -41.15%

**Q.** With COCCOCCNC(=O)N1CCN(c2ccccc2C#N)CC1 as the compound, how does the “Percent Effect” value read?
**A.** 9.744%

**Q.** With CC1CCN(c2ccc(CNC(=O)NCCn3ccnc3)cn2)CC1 as the compound, how does the “Percent Effect” value read?
**A.** 0.6283%

**Q.** For NC(=O)c1cc(C2CCCN(C(=O)CCc3ccsc3)C2)n[nH]1 (configuration not stated), which “Percent Effect” value is on record?
**A.** -0.264%

**Q.** Cc1nsc(NC(=O)N2CCN(Cc3ccc(F)cc3)C(=O)C2)n1 was tested. Which “Percent Effect” value did it give?
**A.** 3.543%

**Q.** How did the “Percent Effect” value turn out when O=C(Cn1ccc2c(Cl)cccc21)Nc1nc[nH]n1 was run?
**A.** 213.7%

**Q.** For CC(C)N(C)CC(=O)N(C)C(c1cccc(F)c1)c1ccccn1 (configuration not stated), which “Percent Effect” value is on record?
**A.** 102.7%

**Q.** How did the “Percent Effect” value turn out when Cc1cccc(CN2C[C@@H]3CN(C(=O)c4conc4C)C[C@@H]3C2=O)c1 was run?
**A.** 2.313%

**Q.** For CN1CCN(C[C@@H]2OC[C@H]3CN(CCc4ccccc4)CC[C@H]32)CC1.O=C(O)C(F)(F)F.O=C(O)C(F)(F)F.O=C(O)C(F)(F)F, which “Percent Effect” value is on record?
**A.** 108.2%

**Q.** COc1cccc(C(=O)N2CCN(C(=O)CCCn3ccnc3)CC2)c1 was tested. Which “Percent Effect” value did it give?
**A.** -1.45%

**Q.** How did the “Percent Effect” value turn out when Cc1nc2ccc(C(=O)N3CCC(COc4ccccn4)CC3)cc2[nH]1 was run?
**A.** 160.4%

**Q.** CC(=O)N1CCC(NC(=O)c2ccccc2-n2cnnn2)CC1 was tested. Which “Percent Effect” value did it give?
**A.** 3.237%

**Q.** For CCCc1cc(C(=O)N(C)Cc2ccc(OC)c3ncccc23)n(C)n1, which “Percent Effect” value is on record?
**A.** -87.89%

**Q.** Cn1cc(CN2CCCN(C(=O)c3ccc4c(c3)COC4)CC2)cn1 was tested. Which “Percent Effect” value did it give?
**A.** -5.776%

**Q.** For Cc1nc(CN2CCCC(N(C)Cc3nnc(C4CC4)o3)C2)no1 (configuration not stated), which “Percent Effect” value is on record?
**A.** 6.77%

**Q.** With Cc1nc(C)n(CC2CN(c3ncccc3C#N)CCO2)n1 (configuration not stated) as the compound, how does the “Percent Effect” value read?
**A.** 109.9%

**Q.** Which “Percent Effect” value does the source give for COC(=O)c1ccc(CNC(=O)Cc2csc(C(C)=O)c2)cc1 here?
**A.** 12.04%

**Q.** With Cc1cc(C2CCNCC2)nc(-c2ccsc2)n1.Cl as the compound, how does the “Percent Effect” value read?
**A.** 168.5%

**Q.** For c1csc(CCNC2CCc3ncnn3C2)c1 (configuration not stated), which “Percent Effect” value is on record?
**A.** -10.08%

**Q.** Which “Percent Effect” value does the source give for CC(C)(C)c1cc(=O)n2c(n1)SCC(C(=O)NCc1ccco1)C2 (configuration not stated) here?
**A.** 102.3%

**Q.** How did the “Percent Effect” value turn out when CCC(C)(NCC(=O)OC)c1nc(C)cs1 (configuration not stated) was run?
**A.** 4.251%

**Q.** Which “Percent Effect” value does the source give for COCC(=O)NC[C@]12COC[C@H]1CN(c1ncc(F)cn1)C2.O=C(O)C(F)(F)F here?
**A.** -9.196%

**Q.** Which “Percent Effect” value does the source give for CC(=O)N1CCN([C@@H]2CCC[C@@H](NC(=O)c3cccnc3)[C@H]2O)CC1 here?
**A.** 122.9%

**Q.** Cc1ccc(NC2CCN(C(=O)c3ccco3)CC2)nn1 was tested. Which “Percent Effect” value did it give?
**A.** 66.81%

**Q.** How did the “Percent Effect” value turn out when CCN(CC1CCOC1)C(=O)Nc1ccc(-n2cncn2)nc1 (configuration not stated) was run?
**A.** -5.162%

**Q.** With Cc1cnn(CC2CN(CCN3CCCC3=O)CCO2)c1 (configuration not stated) as the compound, how does the “Percent Effect” value read?
**A.** -2.569%

**Q.** Which “Percent Effect” value does the source give for CCN1CC2(CCC1=O)CCN(CCc1nccn1C)CC2 here?
**A.** -0.2825%

**Q.** How did the “Percent Effect” value turn out when CCNC(=O)C1CCN(Cn2nc(-c3ccccc3)oc2=O)CC1 was run?
**A.** 32.26%

**Q.** Which “Percent Effect” value does the source give for CCOc1ccc(NC2CCN(CC(F)(F)F)C2=O)cc1C (configuration not stated) here?
**A.** -0.2214%

**Q.** How did the “Percent Effect” value turn out when OCCN1CCCCC1c1cc[nH]n1 (configuration not stated) was run?
**A.** 167%

**Q.** CN(C)C(CNS(=O)(=O)c1cnn(C)c1)c1cccc(F)c1 (configuration not stated) was tested. Which “Percent Effect” value did it give?
**A.** 6.578%

**Q.** Which “Percent Effect” value does the source give for COCCN1C(=O)CCC12CCCN(Cc1nccs1)CC2.O=C(O)C(F)(F)F (configuration not stated) here?
**A.** 12.79%

**Q.** Which “Percent Effect” value does the source give for Cc1ncc(CN(C)C(=O)c2ccc3c(c2O)OC(C)(C)C3)s1 here?
**A.** -9.378%

**Q.** With COCCN1CCC2(CCN(Cc3nccs3)CC2)C1=O as the compound, how does the “Percent Effect” value read?
**A.** -0.9039%

**Q.** For CN1CCC(N(C)CCC(=O)N2CCC(Oc3ccc(Cl)cc3)CC2)C1 (configuration not stated), which “Percent Effect” value is on record?
**A.** -10.05%

**Q.** CC(C)c1nn(C)c(N2CCOCC2)c1CNCC(=O)N(C)C was tested. Which “Percent Effect” value did it give?
**A.** -5.66%

**Q.** CC(C)(C)n1ncc2c(=O)[nH]c(N3CCN(CCO)CC3)nc21 was tested. Which “Percent Effect” value did it give?
**A.** 1.466%

**Q.** C1CCC(OCCN2CCN(CCOC3CCCCC3)CC2)CC1 was tested. Which “Percent Effect” value did it give?
**A.** 16.33%

**Q.** Which “Percent Effect” value does the source give for CSc1nnc(C2CCN(C(=O)N3CCOCC3)CC2)n1C(C)C here?
**A.** 91.83%

**Q.** With CC(C)c1nnsc1CN1CCc2[nH]nc(-c3ccc(F)c(F)c3)c2C1 as the compound, how does the “Percent Effect” value read?
**A.** -14.43%

**Q.** With COc1cccc(COCC(=O)N2CCCC(n3ccnc3C)C2)c1 (configuration not stated) as the compound, how does the “Percent Effect” value read?
**A.** -4.06%

**Q.** With CC(C)CCN1CCc2cc(C(=O)N(C)C)c(NCC3CC3)nc2CC1.O=C(O)C(F)(F)F.O=C(O)C(F)(F)F as the compound, how does the “Percent Effect” value read?
**A.** 98.43%

**Q.** For COc1ccc(NC(=O)NC(C)c2nc[nH]n2)cc1Cl (configuration not stated), which “Percent Effect” value is on record?
**A.** -12.73%

**Q.** How did the “Percent Effect” value turn out when CCC(NC(=O)Nc1ccc(OC)c(C)c1)c1ccncc1 (configuration not stated) was run?
**A.** -4.572%

**Q.** For Cc1nc(C)n(CC2CCCN2Cc2ccccn2)n1 (configuration not stated), which “Percent Effect” value is on record?
**A.** 5.197%

**Q.** With O=C1CCc2cc(S(=O)(=O)NCc3cc4n(n3)CCCNC4)ccc2N1 as the compound, how does the “Percent Effect” value read?
**A.** -2.764%
